Assay results published in the supplement of paper PMC13380429.

Experiments:
[1] = tested on: Vero E6 infected with SARS-CoV-2; experiment: morphology score (similarity to uninfected cells); higher = more like uninfected cells; settings: 24 h
[2] = tested on: Vero E6 infected with SARS-CoV-2; experiment: SARS-CoV-2 infection rate relative to infected DMSO; higher = more infection, active = 60 or less; settings: 24 h

Row | SMILES | morphology score [1] | SARS-CoV-2 infection rate [2]
1 | O=C(Nc1ccccc1)Nc1ccc(-c2ccc(C(=O)[C@@H]3CCC[C@@H]3C(=O)O)cc2)cc1 (10 µM) | 0.202 | 102% (inactive)
2 | CCC(=O)O[C@]1(C(=O)CCl)[C@@H](C)C[C@H]2[C@@H]3C[C@H](F)C4=CC(=O)C=C[C@]4(C)[C@@]3(F)[C@@H](O)C[C@@]21C [halobetasol-propionate] (10 µM) | 0.0989 | 106% (inactive)
3 | Cc1c(CN(C)C(=O)/C=C/c2cnc3c(c2)CCC(=O)N3)oc2ccccc12 (10 µM) | 0.182 | 94% (inactive)
4 | COc1ccc2c(c1)C(=O)N(CCc1ccc(S(=O)(=O)NC(=O)NC3CCCCC3)cc1)C(=O)C2(C)C [gliquidone] (10 µM) | 0.283 | 98.5% (inactive)
5 | COc1cc(OC)cc(-c2ccc3c(-c4ccc(F)cc4)n[nH]c3n2)c1 (10 µM) | 0.102 | 106% (inactive)
6 | C[C@H](CCC(=O)O)[C@H]1CC[C@H]2[C@@H]3[C@@H](O)C[C@@H]4C[C@H](O)CC[C@]4(C)[C@H]3CC[C@]12C [ursodiol] (10 µM) | -0.0233 | 106% (inactive)
7 | Cc1ccccc1-n1c(Cn2nc(-c3cccc(O)c3)c3c(N)ncnc32)nc2cccc(C)c2c1=O (10 µM) | 0.0603 | 126% (inactive)
8 | CCOC(=O)[C@@]1(CCCCCCOc2ccc(Cl)cc2)CO1 [etomoxir] (10 µM) | -0.0546 | 109% (inactive)
9 | CCOC(=O)c1ncn2c1CN(C)C(=O)c1cc(F)ccc1-2 [flumazenil] (10 µM) | 0.0898 | 88.5% (inactive)
10 | C[C@@H](O)[C@@H]1NC(=O)[C@H](CCCCN)NC(=O)[C@@H](Cc2c[nH]c3ccccc23)NC(=O)[C@H](Cc2ccccc2)NC(=O)[C@@H](NC(=O)[C@H](N)Cc2ccccc2)CSSC[C@@H](C(=O)N[C@H](CO)[C@@H](C)O)NC1=O [octreotide] (10 µM) | 0.0589 | 102% (inactive)
11 | CN1C(=O)COc2c(C(=O)NC3CN4CCC3CC4)cc(Cl)cc21 (centres undefined) [azasetron] (10 µM) | 0.143 | 98% (inactive)
12 | CC(=O)Oc1ccccc1C(=O)Oc1cccc(CO[N+](=O)[O-])c1 (10 µM) | 0.178 | 101% (inactive)
13 | CNCCCOc1cc(F)c(-c2c(Cl)nc3ncnn3c2N[C@@H](C)C(F)(F)F)c(F)c1 [cevipabulin] (10 µM) | -0.0738 | 92% (inactive)
14 | C[C@H](Nc1ncnc2[nH]cnc12)c1nc2ccc(F)cc2c(=O)n1-c1ccccc1 [acalisib] (0.833333 µM) | -0.115 | 110% (inactive)
15 | CC(=O)[C@H]1CC[C@H]2[C@@H]3CC=C4C[C@@H](OC(=O)CCC(=O)O)CC[C@]4(C)[C@H]3CC[C@]12C [pregnenolone-succinate] (10 µM) | -0.0431 | 104% (inactive)
16 | CC(C)NCC(O)COc1cccc2[nH]ccc12 (centres undefined) [pindolol] (10 µM) | 0.0938 | 104% (inactive)
17 | CC(=O)OCC(=O)[C@@]12N=C(C)O[C@@H]1C[C@H]1[C@@H]3CCC4=CC(=O)C=C[C@]4(C)[C@H]3[C@@H](O)C[C@@]12C [Deflazacort (Calcort)] (10 µM) | 0.0216 | 97.5% (inactive)
18 | O=C(Nc1cccc2cccnc12)c1ccc(N2C(=O)[C@@H]3[C@H](C2=O)[C@@H]2C=C[C@H]3C2)cc1 [endo-IWR-1] (10 µM) | -0.0752 | 98.5% (inactive)
19 | CN[C@H](CC(C)C)C(=O)N[C@H]1C(=O)N[C@@H](CC(N)=O)C(=O)N[C@H]2C(=O)N[C@H]3C(=O)N[C@H](C(=O)N[C@H](C(=O)O)c4cc(O)cc(O)c4-c4cc3ccc4O)[C@H](O[C@H]3C[C@](C)(N)[C@@H](O)[C@H](C)O3)c3ccc(c(Cl)c3)Oc3cc2cc(c3O[C@@H]2O[C@H](CO)[C@@H](O)[C@H](O)[C@H]2O[C@H]2C[C@](C)(NCc3ccc(-c4ccc(Cl)cc4)cc3)[C@@H](O)[C@H](C)O2)Oc2ccc(cc2Cl)[C@H]1O [oritavancin] (10 µM) | 0.0399 | 92% (inactive)
20 | O=C(Nc1ccc(C(F)(F)F)cn1)N1CCN(c2ncccc2C(F)(F)F)CC1 (10 µM) | 0.0927 | 93.5% (inactive)
21 | CCCCCCCCCCCCCCCCCC(=O)OCC(O)CO (centres undefined) [monostearin] (10 µM) | -0.0152 | 108% (inactive)
22 | CO/N=C(\C(=O)N[C@@H]1C(=O)N2C(C(=O)OCOC(=O)C(C)(C)C)=C(/C=C\c3scnc3C)CS[C@H]12)c1csc(N)n1 [cefditoren-pivoxil] (10 µM) | 0.149 | 99.5% (inactive)
23 | Cc1ccc2nc(NCCN)c3ncc(C)n3c2c1 (0.833333 µM) | -0.353 | 116% (inactive)
24 | CN(C)C1CCN(C(=O)c2ccc(NC(=O)Nc3ccc(-c4nc(N5CCOCC5)nc(N5CCOCC5)n4)cc3)cc2)CC1 (10 µM) | -0.0113 | 115% (inactive)
25 | Cc1ccc(-c2c(-c3nn(C)c4ncnc(N5CC[C@H](N6CCCCC6)C5)c34)cnn2C)cc1 (10 µM) | 0.14 | 100% (inactive)
26 | NC(=O)c1ncn([C@@H]2O[C@H](CO)[C@@H](O)[C@H]2O)c1O [mizoribine] (10 µM) | 0.0626 | 112% (inactive)

Row | SMILES | morphology score [1] | SARS-CoV-2 infection rate [2]
27 | c1ccc(CCCN2CCN(CCOC(c3ccccc3)c3ccccc3)CC2)cc1 (10 µM) | 0.239 | 94% (inactive)
28 | Nc1nc2c(c(N3CCNCC3)n1)CCC1=C2[C@@H]2CCCC[C@@H]2O1 (10 µM) | 0.247 | 83.5% (inactive)
29 | COc1cccc(-c2ccc([C@@H](Oc3cc(-c4ccc(C[C@H](N)C(=O)O)cc4)nc(N)n3)C(F)(F)F)cc2)c1 (10 µM) | 0.0975 | 102% (inactive)
30 | C#CCN(C)[C@H](C)Cc1ccccc1 [selegiline] (10 µM) | 0.0406 | 105% (inactive)
31 | O=C(O)[C@H]1CC[C@H](c2cc3cccnc3c(-c3cccc(F)c3)n2)CC1 (10 µM) | 0.315 | 103% (inactive)
32 | CCCCN(CCCC)CCCOC(=O)c1ccc(N)cc1 [butacaine] (10 µM) | 0.206 | 100% (inactive)
33 | O=C(CN1C2=NCCN2c2ccccc21)c1ccc(-c2ccccc2)cc1 (10 µM) | 0.646 | 35% (active)
34 | O=C1c2ccccc2C(=O)C1c1ccc(Cl)cc1 [chlorindione] (10 µM) | 0.011 | 102% (inactive)
35 | CS(=O)(=O)c1ccc([C@@H](CC2CCCC2)C(=O)Nc2nccs2)cc1 (10 µM) | 0.0357 | 104% (inactive)
36 | CC1(C)CCC2=C(O1)c1ccccc1C(=O)C2=O [beta-lapachone] (10 µM) | 0.361 | 78.5% (inactive)
37 | CN1C2CCC1CC(OC(=O)C(O)c1ccccc1)C2 (centres undefined) [Homatropine Bromide] (10 µM) | 0.0164 | 108% (inactive)
38 | COc1ccccc1N1CCN(CCN2C(=O)CC3(CCCC3)CC2=O)CC1 (10 µM) | -0.291 | 116% (inactive)
39 | CC(C)C[C@@H](NC(=O)[C@H](C)NC(=O)CNC(=O)[C@@H](NC=O)C(C)C)C(=O)N[C@@H](C)C(=O)N[C@@H](C(=O)N[C@H](C(=O)N[C@@H](C(=O)N[C@@H](Cc1c[nH]c2ccccc12)C(=O)N[C@H](CC(C)C)C(=O)N[C@@H](Cc1c[nH]c2ccccc12)C(=O)N[C@H](CC(C)C)C(=O)N[C@@H](Cc1c[nH]c2ccccc12)C(=O)N[C@H](CC(C)C)C(=O)N[C@@H](Cc1c[nH]c2ccccc12)C(=O)NCCO)C(C)C)C(C)C)C(C)C [gramicidin] (10 µM) | -0.258 | 100% (inactive)
40 | O=C(O)c1cccc(-c2noc(-c3ccccc3F)n2)c1 [ataluren] (10 µM) | -0.00572 | 112% (inactive)
41 | CCN(CC)CCOC(=O)C1(c2ccc([N+](=O)[O-])cc2)CCCC1 [nitrocaramiphen] (10 µM) | 0.137 | 104% (inactive)
42 | Cc1ccc(-c2csc3ncnc(SCCC(=O)O)c23)cc1 (10 µM) | 0.15 | 103% (inactive)
43 | COc1ccc(S(=O)(=O)N2CCC[C@H]2C(=O)Nc2cc(C)cc(C)c2)cc1 (10 µM) | -0.0886 | 113% (inactive)
44 | Cc1nc2ccc(-n3ncc(C(=O)c4cc5ccccc5[nH]4)c3N)cc2[nH]1 (0.833333 µM) | 0.131 | 101% (inactive)
45 | CC(C)(O)c1ccccc1CC[C@@H](SCC1(CC(=O)O)CC1)c1cccc(/C=C/c2ccc3ccc(Cl)cc3n2)c1 [montelukast] (10 µM) | 0.169 | 92.5% (inactive)
46 | O=C(O)c1cccnc1C(=O)O [quinolinic-acid] (10 µM) | 0.107 | 108% (inactive)
47 | CC(=O)OCC(=O)[C@@]1(O)CC[C@H]2[C@@H]3CCC4=CC(=O)CC[C@]4(C)[C@@]3(F)[C@@H](O)C[C@@]21C (10 µM) | 0.0369 | 99.5% (inactive)
48 | Cc1cc(NC(=O)C(c2ccccc2)N2CCCc3ccccc32)no1 (centres undefined) (10 µM) | 0.018 | 92% (inactive)
49 | Cc1c(C(=O)NN2CCCCC2)nn(-c2ccc(Cl)cc2Cl)c1-c1ccc(Cl)cc1 [rimonabant] (10 µM) | 0.17 | 110% (inactive)
50 | Nc1nc(=O)c(Br)c(-c2ccccc2)[nH]1 [bropirimine] (10 µM) | 0.109 | 99.5% (inactive)
51 | CN(C)C(=O)[C@H](O)[C@H](Cc1ccccc1)NC(=O)c1cc2cc(Cl)ccc2[nH]1 (10 µM) | 0.225 | 102% (inactive)
52 | CCC(=O)O[C@]1(C(=O)COC(C)=O)CC[C@H]2[C@@H]3C[C@H](C)C4=CC(=O)C=C[C@]4(C)[C@H]3[C@@H](O)C[C@@]21C [methylprednisolone-aceponate] (10 µM) | 0.0786 | 108% (inactive)
